Shown are actives, neighbours in structure and some others; about 3.8% of the full set was active somewhere.
HT1080NT lethal: kills 2HG-producing HT-1080-NT fibrosarcoma cells; HT-1080-NT fibrosarcoma viability, CellTiter-Glo ATP luminescence, 48 h; AID 686970; Potency, µM (doses to about 46.1 µM), most hits filed as cytotoxic; actives 1.6% (n = 360,000);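 note: NT is the 2HG producing partner of a matched IDH1 knockdown line; nearly all actives have a fitted effect of over 55% in size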
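Toxicity toward the 2HG-producing NT line was scored as %Activity, normalised to DMSO and no-cell wells, from CellTiter-Glo luminescence after 48 hours' treatment.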
ATXN viability: viability counter-screen for ATXN expression inhibitors | S2 cells (HEK-293 line with an ATXN2-luciferase reporter) viability, CellTiter-Fluor protease fluorescence, 24 h | Potency, µM (titrated, usually from 56.7 µM), actives largely listed as cytotoxic | actives 0.49% (n = 400,000) | AID 651635; note: nearly all actives have a fitted effect of over 40% in size
HT1080 IDH1KD tx: toxicity to HT-1080 IDH1 knockdown cells (counter line). HT-1080 IDH1 knockdown viability, ATP luminescence, 48 h. Potency, µM (doses to about 46.1 µM), usual class: cytotoxic. actives 2% (n = 360,000). AID 686971
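Luminescent ATP read-out (CellTiter-Glo, 10 min at room temperature) after 48 h compound exposure at 37 °C gave viability of IDH1-knockdown HT-1080 cells. Activity was normalised to DMSO and cell-free wells, then fitted as concentration-response curves.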
TGFb inhibitor: TGF-b pathway inhibition; Potency, µM (highest dose often 46.1 µM), actives largely listed as inhibitors; actives 1.2% (n = 410,000); HepG2 CAGA-GFP TGF-b/SMAD3 reporter, GFP fluorescence, 18 h; TGF-beta stimulated, 500 pg/mL final; note: nearly all actives have a fitted effect of over 65% in size
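Inhibition of TGF-beta-driven CAGA-GFP reporter expression in HEPG2 cells is measured by cellular GFP fluorescence after 18 h stimulation with 500 pg/mL recombinant TGF-beta in 1% FBS medium at 37 degrees C.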
ATXN2 expr inh: reduces ATXN2 reporter expression in HEK-293 cells; Potency, µM (series often up to 57 µM), usual class: inhibitors; actives 0.72% (n = 360,000); HEK-293 ATXN2-luciferase reporter, luminescence, 24 h; note: nearly all actives have a fitted effect of over 55% in size
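ATXN2-luciferase reporter cells (luciferase flanked by upstream and downstream ATXN2 gene portions) were treated 24 h at 37 °C with compounds at up to 57 uM. SteadyGlo luminescence gave expression; GF-AFC fluorescence gave viability.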
HepG2 tox: HepG2 cytotoxicity, counter-screen for TGF-b inhibitors; HepG2 CAGA-GFP viability, ATP luminescence, 18 h; Potency, µM (doses to about 46.1 µM), usual class: cytotoxic; actives 0.76% (n = 410,000)
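CellTiter-Glo luminescence gave cytotoxicity after 18 hours at 37 degrees C. The cells were HepG2 CAGA-GFP in 1% FBS DMEM, stimulated with 500 pg/mL TGF-beta after compound addition. %Activity was normalised to no-cell wells (complete cell-killing) and DMSO (no toxicity), and curves were fitted and classified.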
Hits are given with their value; . = inactive; ? = inconclusive; / = no result given; ! = not confirmed by another sample. Calls come from the whole dose curve; as a rule, active = well fitted curve in the direction sought with a large enough effect; inconclusive = small, poorly fitted or top-dose-only effect, or another doubt; inactive = no such curve, though single readings can be large; an effect the other way counts as inactive or inconclusive.

SMILES	HT1080NT lethal	ATXN viability	HT1080 IDH1KD tx	TGFb inhibitor	ATXN2 expr inh	HepG2 tox
Cc1ccc2c(c1)CCCN2C(=O)CCc1nc2ccccc2c(=O)[nH]1	8.2µM	.	?	.	.	.
c1ccc(CCn2c3ccccc3c3nnc(SCc4ccc5nonc5c4)nc32)cc1	?	.	7.08µM	.	.	.
CN(C)CC1CCC/C(=C\c2ccc(OC(=O)/C=C/c3ccccc3)cc2)C1=O (stereo not drawn)	.	/	.	.	25µM	.
N#Cc1ccccc1NC(=O)C(=O)NCCc1csc(-c2ccc(C(F)(F)F)cc2)n1	/	/	/	.	/	.
CN1CCOC(=O)/C1=N/Nc1cc(Cl)ccc1Cl	?	.	21µM	.	.	.
COc1cc2c(cc1OC)C(C)N(Cc1ccc3c(c1)OCO3)CC2 (stereo not drawn)	.	.	.	.	.	.
CCOC(=O)c1ccc(CN(Cc2ccc(F)cc2)S(=O)(=O)c2ccc(F)cc2)cc1	/	/	/	.	/	.
C[C@@H](CN1C2=NC[C@H](Cc3ccccc3)N2C[C@H]1Cc1ccc(O)cc1)NC(=O)CCC1CCCCC1	?	22µM	?	?	28µM	.
Cc1cc(C)c(S(=O)(=O)NC2CCN(Cc3ccccc3)CC2)c(C)c1	.	.	.	?	/	.
CNC(C)C(=O)NC(C(=O)N1CCCC1C(=O)NC1CCCc2ccccc21)C(C)C (stereo not drawn)	.	.	.	.	.	.
CCOC(=O)COc1ccc(/C=C/[N+](=O)[O-])c(OCC(=O)OCC)c1	7.9µM	10µM	5.6µM	?	8.9µM	.
Cc1ccc2nc(-c3ccccc3)nn2c1	.	.	.	.	3.2µM	.
C=C1C(=O)OC2CC1C(O)CC(C)=CCCC(C)=CC(O)CC2C (stereo not drawn)	15µM	/	7.3µM	11µM	?	.
Cc1ccc(S(=O)(=O)c2cc3cc(Br)ccc3oc2=O)cc1	.	/	.	.	?	.
COc1ccccc1-c1cc(C(F)(F)F)nc(S(=O)(=O)CCCC(=O)Nc2ccccc2F)n1	/	/	/	3.55µM	/	11.2µM
CC1(C)CC(=O)C=C(c2ccc(-c3ccc(OC(F)(F)F)cc3)cc2)C1=O	?	?	21µM	.	?	.
CC(C)Cn1cnc2c(N)nc3ccccc3c21	.	.	.	.	22µM!	.
COc1ccc(-c2n[nH]c(C)c2-c2ccc(Cl)cc2)c(O)c1OC	.	.	?	.	.	18µM
O=C(NC1CC(=O)N(c2ccccc2)C1)c1ccc(S(=O)(=O)N2CCCC2)cc1 (stereo not drawn)	/	/	/	?	/	.
COc1ccc(OC)c(-c2nc(CN3CCCCC3c3cccnc3)c(C)o2)c1 (stereo not drawn)	.	.	.	.	.	.
COc1cc(OC)c2c(-c3cccc(-c4ccc(C(C)=O)cc4)c3)cc(=O)oc2c1	5.2µM	.	3.3µM	?	.	.
COc1cccc(OC)c1CN1CCC2(CCC(CNC(=O)c3ccn(C)n3)O2)CC1 (stereo not drawn)	/	.	/	/	/	/
COc1ccc(C2c3[nH]c4ccccc4c3C[C@H]3C(=O)N(C4CCN(Cc5ccccc5)CC4)CC(=O)N23)cc1OC (stereo partly drawn)	?	.	.	?	.	.
CCN(CC)c1ccc2nc3ccc(N)cc3[n+](-c3ccccc3)c2c1	10µM	16µM	5.8µM	?	13µM	.
COc1ccccc1NC(=O)CC1C(=O)NCCN1C(=O)Nc1ccc(Cl)c(Cl)c1 (stereo not drawn)	16µM	.	?	?	.	.
O=c1[nH][nH]c2c1[C@H](CCc1cccc(Cl)c1)O[C@H](C1CCCC1)C2	?	?	7.3µM	/	.	/
CCOCCn1c(C2CCN(CCc3ccc(C(C)(C)C(=O)O)cc3)CC2)nc2ccccc21	/	.	/	/	.	/
COc1ccc(C(=O)CN2C(=O)c3ccccc3S2(=O)=O)cc1Br	.	?	.	.	?	.
Cc1cc(C)cc(NS(=O)(=O)c2ccc3[nH]cc(C(=O)N4CCc5ccccc54)c(=O)c3c2)c1	23µM	.	23µM	.	.	.
CCc1ccc(NC(=O)c2cc(S(=O)(=O)NC3CCCC3)ccc2F)cc1	/	/	/	?	/	.

Compound activity as filed in PubChem BioAssay.
